The values that follow come from publication PMC4336329 (PLoS ONE, 2015).

The campaign covered roughly 310,000 compounds. About 14,000 (4.5%) showed an effect of 50% or more. The effect is printed as a negative number. The sample as a whole holds a higher share of strong results than the screen did.
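Further: peak tail current of the secondary pulse compared with the same well before compound.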

Chain of human ether-à-go-go-related gene (hERG) potassium channel (Q12809 whole entry, looked up): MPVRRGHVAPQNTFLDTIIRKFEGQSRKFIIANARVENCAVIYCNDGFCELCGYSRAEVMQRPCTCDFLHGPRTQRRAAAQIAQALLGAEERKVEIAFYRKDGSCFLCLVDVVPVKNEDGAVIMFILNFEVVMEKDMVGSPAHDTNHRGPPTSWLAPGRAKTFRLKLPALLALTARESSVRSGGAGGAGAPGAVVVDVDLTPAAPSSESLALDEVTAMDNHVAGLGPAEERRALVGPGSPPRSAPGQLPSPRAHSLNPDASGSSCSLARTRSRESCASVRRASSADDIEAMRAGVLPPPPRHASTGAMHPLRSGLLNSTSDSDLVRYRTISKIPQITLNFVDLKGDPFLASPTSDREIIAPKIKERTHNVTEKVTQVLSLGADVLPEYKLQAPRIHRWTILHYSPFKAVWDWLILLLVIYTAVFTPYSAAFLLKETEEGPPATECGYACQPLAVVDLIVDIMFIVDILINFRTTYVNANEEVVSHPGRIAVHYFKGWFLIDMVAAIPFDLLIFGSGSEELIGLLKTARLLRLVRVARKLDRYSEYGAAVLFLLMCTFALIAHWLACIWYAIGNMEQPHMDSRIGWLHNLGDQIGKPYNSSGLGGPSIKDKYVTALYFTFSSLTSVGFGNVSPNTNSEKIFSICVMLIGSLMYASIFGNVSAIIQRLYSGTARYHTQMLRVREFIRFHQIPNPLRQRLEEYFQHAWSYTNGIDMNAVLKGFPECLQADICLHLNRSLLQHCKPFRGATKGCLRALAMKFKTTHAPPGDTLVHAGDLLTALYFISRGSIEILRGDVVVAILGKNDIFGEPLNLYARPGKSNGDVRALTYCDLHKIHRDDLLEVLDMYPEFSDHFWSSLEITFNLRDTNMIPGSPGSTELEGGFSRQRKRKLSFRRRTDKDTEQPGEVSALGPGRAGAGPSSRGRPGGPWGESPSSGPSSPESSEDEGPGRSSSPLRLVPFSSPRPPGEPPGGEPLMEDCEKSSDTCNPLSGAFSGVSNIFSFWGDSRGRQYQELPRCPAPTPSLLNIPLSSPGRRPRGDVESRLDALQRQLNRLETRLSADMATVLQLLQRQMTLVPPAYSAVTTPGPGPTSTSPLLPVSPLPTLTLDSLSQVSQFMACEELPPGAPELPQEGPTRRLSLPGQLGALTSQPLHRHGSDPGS

This experiment has as its target human ether-à-go-go-related gene (hERG) potassium channel (human, UniProt Q12809). The experiment is described as follows: primary screen, population patch clamp on CHO cells stably expressing hERG; higher = less effect of the substance.
For `Cc1ccc(NC(=O)COc2ccccc2CNC(C)(C)CC(C)(C)C)cc1`, the “hERG current change (%, negative = inhibition) at 10uM” value is given as -22.7%. Consider `COc1ccc(S(N)(=O)=O)cc1C(=O)NCCCN1CCN(c2ccccc2OC)CC1.CS(=O)(=O)O`, for which the “hERG current change (%, negative = inhibition) at 10uM” value was 2.27%.

Regarding `COC(=O)C1=C(C(=O)OC)[C@@H]2N(C)c3ccccc3[C@@]23C[C@@H](C(=O)OC)N(C(=O)c2ccco2)C3=N1`, the “hERG current change (%, negative = inhibition) at 10uM” value is on record as -13.9%.

With `CN(CC(=O)Nc1ccccc1Cl)C(=O)COC(=O)CNC(=O)c1ccc(Br)o1`, the “hERG current change (%, negative = inhibition) at 10uM” value is listed as -61.4%. In the case of `C=CCNC(=S)N1CCOCC1` it was -1.69%. In the case of `CCN1CCN(c2c(S(=O)(=O)c3ccc(C)c(C)c3)cnc3ccc(F)cc23)CC1` it was -53.4%; in that of `COc1ccccc1N1CCN(c2ccc3ccccc3n2)CC1`, -36.5%.

With `COc1cc(CN2CCNCC2)cc(OC)c1OC.Cl`, the “hERG current change (%, negative = inhibition) at 10uM” value is listed as 5.64%.

For `CCC1CCc2sc(C(=O)N3CCCN(C)CC3)cc2C1` (stereo not drawn), the “hERG current change (%, negative = inhibition) at 10uM” value turned out to be -12.9%. On to `O=C(O)c1nn(-c2cccc(Cl)c2)c(=O)cc1O`, for which the “hERG current change (%, negative = inhibition) at 10uM” value was 4.44%. `COc1ccc(CNC(=O)C[C@H]2C(=O)N(Cc3ccc(OC)cc3)C[C@@H]2Cc2ccccc2)cc1`: the “hERG current change (%, negative = inhibition) at 10uM” value came to -45.9%. Then `CCN1CCN(CC(O)COC(C)C)CC1.Cl` (stereo not drawn), with 2.08%; and `COc1ccccc1NC(=O)c1cnc(SC)nc1`, with 19.2%; and `COc1ccccc1NC1=NC(C)(C)N=C(N)N1`, with 23.2%. Then `COc1ccc(-c2cnc(N)n2CC2CCCO2)cc1` (stereo not drawn), with -5.53%; and `CCc1nnc(NC(=O)CCN2C(=O)CCC2=O)s1`, with -8.3%; and `CCC(C)NC(=O)CN(c1ccc(Cl)c(Cl)c1)S(C)(=O)=O` (stereo not drawn), with 3.62%. In the case of `Cc1ccc(C)c2[nH]c(=O)c(CN(CC3CCCO3)C(=S)NCc3ccco3)cc12` (stereo not drawn) it was -24.3%; in that of `CCOc1ccc(/C=C2/SC(=S)N(n3c(C)ccc3C)C2=O)cc1`, 8.78%; in that of `CCCCCc1cc(=O)oc2c(C(CCN3CCCC(C)C3)c3ccc4c(c3)OCO4)c(OC)cc(OC)c12` (stereo not drawn), -7.33%.

On to `Cl.Clc1cccc(Nc2nc(N3CCOCC3)nc(N3CCOCC3)n2)c1`, for which the “hERG current change (%, negative = inhibition) at 10uM” value is reported as 16.9%. Then `CCCCOC(=O)c1ccc(NC(=O)C(=O)NCc2ccncc2)cc1`, with -8.29%; and `CN(C)S(=O)(=O)N1CCc2ccc(NC(=O)c3ccc(C(F)(F)F)cc3)cc2C1`, with 25.4%; and `Fc1ccc(C2CC(c3ccc(F)cc3)n3ncnc3N2)cc1` (stereo not drawn), with -60%. Regarding `S=C(NCCN1CCOCC1)N1CCN(c2cccc(Cl)c2)CC1`, the “hERG current change (%, negative = inhibition) at 10uM” value was -16%. In the case of `COc1ccc(CN2CCC(Cc3ccccc3)CC2)c(C)c1C` it was -23%.

Turning to `O=C(CNC(=O)c1ccco1)OCc1c(F)cccc1Cl`, the “hERG current change (%, negative = inhibition) at 10uM” value is -5.42%. In the case of `Cc1ccc2nc(N(CCCN(C)C)C(=O)c3sc4ccccc4c3Cl)sc2c1.Cl` it was -29.9%. Then `C/C(O)=C(\C#N)P(=O)(c1ccccc1)c1ccccc1`, with 11.6%; and `COc1ccc(N2CC(C(=O)N3CCN(C(=O)c4ccco4)CC3)CC2=O)cc1` (stereo not drawn), with -53.3%; and `CCOc1ccc(-n2c(SCc3ccc(C#N)cc3)nnc2-c2cccnc2)cc1`, with -71.9%.

On to `Cc1cc(Cl)c(OCCOCCN2CCN(C)CC2)c(Br)c1.O=C(O)C(=O)O`, for which the “hERG current change (%, negative = inhibition) at 10uM” value came out at -9.48%.

With `O=C(c1cc2nc(-c3ccco3)cc(C(F)(F)F)n2n1)N1CCN(c2ccc(F)cc2)CC1`, the “hERG current change (%, negative = inhibition) at 10uM” value was -34.5%.

Turning to `CC(=O)Nc1ccc2nc(-c3ccco3)[nH]c2c1`, the “hERG current change (%, negative = inhibition) at 10uM” value turned out to be 7.99%.

On to `Cc1cc(Cl)c(S(=O)(=O)NCc2cccnc2)cc1OCC(N)=O`, for which the “hERG current change (%, negative = inhibition) at 10uM” value is 10.1%.

As to `COc1cccc(NC(=O)c2nnn(CC(=O)Nc3cc(C)cc(C)c3)c2N)c1`, the “hERG current change (%, negative = inhibition) at 10uM” value is 13.5%. Then `CCc1ccc(NC(=O)CSc2nc(=O)n(CCCN(C)C)c3c2CCC3)cc1`, with -42.3%; and `Cc1ccc(SC(C)C(=O)N2CCC(C(N)=O)CC2)cc1` (stereo not drawn), with 20.1%. In the case of `O=C(Nc1ccc(N2CCN(C(=O)c3ccc(Cl)cc3)CC2)cc1)c1cc2ccccc2o1` it was -0.396%; in that of `Cc1ccc(NC(=O)C(C)Sc2nnc(C)n2C2CC2)cc1S(=O)(=O)N1CCOCC1` (stereo not drawn), -13.9%. Turning to `CCc1ccc(NC(=O)c2cccc(NC3=NC4CS(=O)(=O)CC4S3)c2)cc1` (stereo not drawn), the “hERG current change (%, negative = inhibition) at 10uM” value is 18%.

For `Cc1cc2cc3c(C)cc(=O)oc3c(C)c2o1`, the “hERG current change (%, negative = inhibition) at 10uM” value is on record as 19.8%. In the case of `Cn1c(=O)c2c(nc(N3CCCC3)n2C)n(C)c1=O` it was 10%. As for `CCCOc1ccc(N2CC(C(=O)Nc3ccccc3C(=O)NC)CC2=O)cc1` (stereo not drawn), the “hERG current change (%, negative = inhibition) at 10uM” value is -71.8%. Then `Cc1cccc(-c2nnc(SCC#N)n2-c2ccccc2)c1`, with -54.7%. `COc1ccccc1C1NC(=O)NC(C)=C1C(=O)OC1CCCCC1` (stereo not drawn): the “hERG current change (%, negative = inhibition) at 10uM” value is listed as 6.66%. With `COc1ccc(CN2CCC(=O)N([C@H](CO)c3ccccc3)CC2)cc1`, the “hERG current change (%, negative = inhibition) at 10uM” value is 13.3%. In the case of `CCn1c(CCCNC(=O)c2ccc(F)cc2)nc2ccccc21` it was -41.3%. In the case of `O=C(NCCN1CCN(C(=O)c2cccc([N+](=O)[O-])c2)CC1)C(=O)NCc1ccc(Cl)cc1` it was -50.1%. For `CC1S/C(=N/N=C/c2ccco2)N(Cc2ccc(F)cc2)C1=O` (stereo not drawn), the “hERG current change (%, negative = inhibition) at 10uM” value was -11.3%. In the case of `N#CC1(NC(=O)COC(=O)C23CC4CC(CC(O)(C4)C2)C3)CCCCC1`, the “hERG current change (%, negative = inhibition) at 10uM” value is reported as 4.38%.

For the molecule `Nc1cc(N)nc(SCC(=O)N2CCN(C(=O)c3ccco3)CC2)n1`, the “hERG current change (%, negative = inhibition) at 10uM” value is given as 0.783%. Turning to `O=c1cc(CSc2ccc(Cl)cc2)nc(-c2ccccn2)[nH]1`, the “hERG current change (%, negative = inhibition) at 10uM” value worked out at -0.0469%.

As for `CC(=O)Nc1ccc(S(=O)(=O)Nc2cc3c(cc2C(C)=O)OCO3)cc1`, the “hERG current change (%, negative = inhibition) at 10uM” value is on record as 20.7%. In the case of `CC1=CC(c2ccccc2)n2nc(N3C(=O)C4CC=CCC4C3=O)nc2N1` (stereo not drawn) it was -7.93%. Then `CCC1(CC)NC(=O)N(CC(=O)OC(C)C(=O)Nc2ccc(Cl)cn2)C1=O` (stereo not drawn), with -51.7%; and `Cc1c(Cl)cccc1NC(=O)C1COc2ccccc2O1` (stereo not drawn), with 8.79%; and `C#CC[N+]1(CC#Cc2ccc(C)cc2)CCCCC1.[Br-]`, with 4.84%. Then `Cc1cccc(Nc2ccc(NCc3ccccc3)nn2)c1`, with -51.8%; and `N=c1c(C(=O)NCC2CCCO2)cc2c(=O)n3ccccc3nc2n1Cc1cccnc1` (stereo not drawn), with -72.9%.

For the molecule `CN(C)/C=C/C(=O)c1ccc2noc(-c3cccc(F)c3)c2c1`, the “hERG current change (%, negative = inhibition) at 10uM” value is -50.2%. In the case of `Cn1c2ccccc2c2nnc(SCC(N)=O)nc21` it was -7.5%; in that of `C=C(C)C(=O)Nc1cccc(C2=NOC3(C2)C[C@@H](C(N)=O)N(C(=O)c2cc([N+](=O)[O-])cc([N+](=O)[O-])c2C)C3)c1` (stereo partly drawn), 1.96%; in that of `Cc1ccc(S(=O)(=O)NCC(=O)N(CC(=O)NCc2ccco2)Cc2ccco2)cc1`, -23.5%. In the case of `Nn1cnc2cc3ccccc3cc2c1=O` it was 8.16%.

In the case of `Cc1ccc(C(CNC(=O)Nc2ccccc2)N2CCN(C)CC2)cc1` (stereo not drawn), the “hERG current change (%, negative = inhibition) at 10uM” value is recorded as -28.9%.

Regarding `Cc1ccc(-c2c(C(=O)N/N=C/c3cccs3)nnn2-c2nonc2N)cc1`, the “hERG current change (%, negative = inhibition) at 10uM” value came to 29.8%. For the molecule `CCOC(=O)CSc1nc2ccccc2c(=O)n1CC`, the “hERG current change (%, negative = inhibition) at 10uM” value came out at -14.6%. For `Brc1ccc(OCc2cn3ccccc3n2)cc1`, the “hERG current change (%, negative = inhibition) at 10uM” value is -7.75%. In the case of `CC(C)(C)c1ccc(OC(=O)c2ccc3snnc3c2)cc1`, the “hERG current change (%, negative = inhibition) at 10uM” value is on record as 20.4%.

In the case of `CN1C(C(=O)NCc2cccc(C(F)(F)F)c2)CC2Cn3c(nc4cc5ccccc5cc43)C21` (stereo not drawn), the “hERG current change (%, negative = inhibition) at 10uM” value is given as -63.1%. Consider `Clc1ccc2c(N3CCCC3)ccnc2c1`, for which the “hERG current change (%, negative = inhibition) at 10uM” value is reported as -65.2%. In the case of `O=C(NCCc1ccccn1)c1ccc(OC2CCN(Cc3ccccn3)CC2)cc1` it was 2.88%; in that of `Cc1ccccc1C1=NCC(=S)Nc2ccc(Cl)cc21`, 0.98%.

In the case of `O=C(CN1CCN(Cc2ccc(Cl)cc2)CC1)N/N=C/c1cccs1`, the “hERG current change (%, negative = inhibition) at 10uM” value was -67.2%. In the case of `C[C@H]1CN(Cc2ccccc2)C(=O)[C@@H]1CC(=O)NCc1ccccc1` it was 1.31%; in that of `CC(C)CC(=O)N(c1ccc(F)cc1)C1C=CS(=O)(=O)C1` (stereo not drawn), 14.4%. Then `Cc1ccccc1NS(=O)(=O)c1ccc(C(=O)NCCCN2CCOCC2)cc1`, with 9.08%; and `COc1ccc(CNc2nc(SCC(=O)NCc3ccco3)nc3ccccc23)cc1`, with -68.9%.

With `COc1cccc(C2CC(c3cccs3)=NN2S(C)(=O)=O)c1OC` (stereo not drawn), the “hERG current change (%, negative = inhibition) at 10uM” value was determined as 7.29%. Consider `CCOC(=O)C1CCN(C(=O)CNC(=O)c2nn(-c3ccc(OC)c(Cl)c3)c(=O)c3ccccc23)CC1`, for which the “hERG current change (%, negative = inhibition) at 10uM” value is -55%. Then `COC(=O)[C@@]1(Cc2ccc(F)cc2)[C@H]2c3cc(C(=O)N(C)C)n(CCc4ccc(OC)c(Br)c4)c3C[C@H]2CN1C(=O)c1ccccc1`, with -2.99%; and `CSc1nnc2c(n1)OC=Nc1ccc(Br)cc1-2`, with -11.7%. In the case of `COc1ccc(Nc2c3c(nc4ccccc24)CCC3)cc1.Cl` it was -70.9%; in that of `Cc1cc(C)n(CC(=O)NNC(=O)COc2ccc(Cl)cc2Cl)n1`, 3.06%; in that of `Cc1nc2ncnn2c(C)c1CCC(=O)NC(C)CCc1ccco1` (stereo not drawn), -8.57%.

Regarding `Cc1ccc(NC(=S)N(C)C)cc1C`, the “hERG current change (%, negative = inhibition) at 10uM” value is recorded as -4.6%.
